Measured values: PMC4336329 (PLoS ONE, 2015)
Screen size: about 310,000 compounds; about 14,000 (4.5%) showed an effect of 50% or more. Effects have a minus sign here. Many of the other results were omitted from the sample, so strong results are more common in it than they were.

target: human ether-à-go-go-related gene (hERG) potassium channel (human, UniProt Q12809); experiment: primary screen, population patch clamp on CHO cells stably expressing hERG; higher = less effect of the substance
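Further: peak tail current of the secondary pulse compared with the same well before compound.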

Sequence of human ether-à-go-go-related gene (hERG) potassium channel (Q12809 whole entry, looked up): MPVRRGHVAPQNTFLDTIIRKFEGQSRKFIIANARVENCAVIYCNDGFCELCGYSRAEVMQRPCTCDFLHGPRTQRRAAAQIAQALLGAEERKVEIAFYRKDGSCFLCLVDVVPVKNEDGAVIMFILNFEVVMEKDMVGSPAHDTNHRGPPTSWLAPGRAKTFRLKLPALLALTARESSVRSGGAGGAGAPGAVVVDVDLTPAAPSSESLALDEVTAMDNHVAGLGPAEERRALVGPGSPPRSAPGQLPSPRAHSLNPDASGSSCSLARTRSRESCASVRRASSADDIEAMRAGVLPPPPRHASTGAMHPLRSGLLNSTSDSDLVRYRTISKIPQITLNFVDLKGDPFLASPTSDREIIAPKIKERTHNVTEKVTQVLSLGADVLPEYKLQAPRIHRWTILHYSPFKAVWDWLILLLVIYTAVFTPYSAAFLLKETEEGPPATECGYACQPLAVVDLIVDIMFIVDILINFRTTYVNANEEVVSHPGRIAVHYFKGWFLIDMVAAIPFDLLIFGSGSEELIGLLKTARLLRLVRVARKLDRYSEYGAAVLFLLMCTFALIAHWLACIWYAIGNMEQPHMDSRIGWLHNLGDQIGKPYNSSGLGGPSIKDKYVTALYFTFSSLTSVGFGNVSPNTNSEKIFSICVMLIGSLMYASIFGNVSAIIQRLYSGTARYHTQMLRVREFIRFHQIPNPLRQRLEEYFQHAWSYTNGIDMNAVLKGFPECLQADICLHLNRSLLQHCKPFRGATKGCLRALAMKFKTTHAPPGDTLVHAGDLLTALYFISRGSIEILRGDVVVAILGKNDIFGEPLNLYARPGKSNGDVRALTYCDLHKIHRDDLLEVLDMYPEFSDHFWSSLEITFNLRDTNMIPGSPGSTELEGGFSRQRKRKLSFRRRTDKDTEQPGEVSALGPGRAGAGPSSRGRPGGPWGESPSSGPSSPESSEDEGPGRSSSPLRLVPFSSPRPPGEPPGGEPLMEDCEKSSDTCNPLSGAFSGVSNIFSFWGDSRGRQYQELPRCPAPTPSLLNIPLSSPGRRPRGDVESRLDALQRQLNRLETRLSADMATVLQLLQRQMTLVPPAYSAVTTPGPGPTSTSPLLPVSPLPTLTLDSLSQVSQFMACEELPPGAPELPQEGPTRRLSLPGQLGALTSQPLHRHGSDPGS

Compound	hERG current change (%, negative = inhibition) at 10uM [%]
Cc1nc2cc(NC(=O)Nc3cccc4ccccc34)ccc2n1C	2.53
Cc1cc(C)c2c(c1)c(C)cc1nnc(SCC(=O)c3cccs3)n12	-2.98
COc1ccc(N2CCN(CCCNC(=O)c3ccc(CS(=O)(=O)c4ccc(Cl)cc4)o3)CC2)cc1	-77.1
Cc1ccc(OCC(=O)N(Cc2nnc(-c3ccccc3Cl)o2)C2CC2)cc1C	-44.1
Cc1c(C(=O)N2CCOCC2)c(S(=O)(=O)N2CCN(c3ccc(Cl)cc3)CC2)c(C)n1C	-37.6
COc1cc(NC(=O)CSCc2ccc(Cl)cc2)c(C(=O)O)cc1OC	13.6
CCCCCC(=O)N/N=C(\C)c1ccc(Cl)cc1	9.87
c1coc(CNc2nc(-c3cccs3)cs2)c1	-9.83
COc1ccccc1N1CCN(Cc2nc(-c3ccc(F)cc3)oc2C)CC1	-65.9
COCCn1c(SCC(=O)Nc2cc(C)on2)nc2c(c1=O)SC(C)C2 (stereo not shown)	10.5
O=[N+]([O-])c1cc(Br)c(O)c(/C=N/Nc2nnnn2-c2cccc3ccccc23)c1	0.778
O=C(O)CNC(=O)/C(=C\c1ccc2c(c1)OCO2)NC(=O)c1ccc(Br)cc1	8.77
Br.CCN(CC)CCn1c(=N)n(CCOc2ccccc2)c2ccccc21	-53.6
O=C(Nc1ccc2c(c1)OCO2)N1CCN(c2ccc(F)cc2)CC1	-28
CCCc1nnc(NC(=O)c2c(O)c3cccc4c3n(c2=O)CCC4)s1	-2.48
Cn1cnnc1-c1cccc(NS(=O)(=O)c2ccc(N3CCCC3=O)cc2)c1	9.92
O=C(COC(=O)c1ccco1)NC(c1ccccc1)c1ccccc1	3.56
CCN1CCN(c2ncnc3c2c(-c2ccccc2)cn3-c2ccc(F)cc2)CC1	-74.5
O=C(NCC(=O)N(CCN1CCOCC1)C(C(=O)NC1CCCC1)c1cccnc1)c1cccs1 (stereo not shown)	13.1
COc1ccc(NC(=S)N/C(=N/CS(=O)(=O)c2ccccc2)c2ccccc2)cc1	-53
Nc1ccc2oc3ccc(N)cc3c(=O)c2c1	13.8
CCOc1cc(C(=O)N2CCc3cc(OC)c(OC)cc3C2)ccc1OC(F)F	-35.7
COc1ccccc1NC(=O)c1cc(C(=O)Nc2ccccc2OC)cc([N+](=O)[O-])c1	21.1
CC1CC(C)CN(C(=O)CCC(=O)Nc2nnc(C(C)C)s2)C1 (stereo not shown)	12.6
Cc1ccccc1CSc1ccc2nnc(-c3ccccn3)n2n1	-81.6
